# Source: PMC7862700, “An all-to-all approach to the identification of sequence-specific readers for epigenetic DNA modifications on cytosine”
# Tests used:
# Assay in all cases: DAPPL (digital affinity profiling via proximity ligation, sequencing); 10 mM Tris-HCl pH 7.5, 50 mM NaCl, 1 mM DTT, 4% glycerol, room temperature, 30 min; GST-TFs on glutathione beads, 16-mer random dsDNA library, 0.1% formaldehyde crosslink after washing; high values mean tight binding
# Conditions in all cases: protein: recombinant; tags: N-terminal GST; dsDNA, one strand shown
# ELK1 = target: T1, ELK1 (Homo sapiens, UniProt P19419 1-428)
# T1 sequence: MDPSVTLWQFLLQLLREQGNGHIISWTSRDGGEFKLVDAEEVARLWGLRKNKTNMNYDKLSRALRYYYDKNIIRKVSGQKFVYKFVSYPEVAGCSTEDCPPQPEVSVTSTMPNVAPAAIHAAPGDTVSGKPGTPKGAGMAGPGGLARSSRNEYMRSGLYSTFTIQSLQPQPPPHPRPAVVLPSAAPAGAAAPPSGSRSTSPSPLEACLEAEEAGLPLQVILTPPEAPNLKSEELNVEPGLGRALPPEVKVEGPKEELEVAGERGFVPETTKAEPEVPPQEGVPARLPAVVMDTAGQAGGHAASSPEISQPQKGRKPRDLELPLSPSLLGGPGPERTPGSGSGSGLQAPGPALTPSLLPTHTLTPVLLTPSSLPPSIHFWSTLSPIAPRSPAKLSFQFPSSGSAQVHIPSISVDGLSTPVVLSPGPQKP
# How it was run: (§1)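 Human transcription factors were made in yeast as GST fusions, captured on glutathione beads and barcoded with DNA. With a tag-only sample included, the pool was incubated with 200 nmole of a random double-stranded 16-mer DNA library in Tris/NaCl/DTT/glycerol buffer at room temperature for 30 min, then crosslinked with 0.1% formaldehyde after washing, ligated by proximity, amplified and sequenced. For binding signal, each hexamer's read frequency for a factor is divided by its frequency for the tag-only sample.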
# GABPA = target: T2, GABPA (Homo sapiens, UniProt Q06546 1-454)
# T2 sequence: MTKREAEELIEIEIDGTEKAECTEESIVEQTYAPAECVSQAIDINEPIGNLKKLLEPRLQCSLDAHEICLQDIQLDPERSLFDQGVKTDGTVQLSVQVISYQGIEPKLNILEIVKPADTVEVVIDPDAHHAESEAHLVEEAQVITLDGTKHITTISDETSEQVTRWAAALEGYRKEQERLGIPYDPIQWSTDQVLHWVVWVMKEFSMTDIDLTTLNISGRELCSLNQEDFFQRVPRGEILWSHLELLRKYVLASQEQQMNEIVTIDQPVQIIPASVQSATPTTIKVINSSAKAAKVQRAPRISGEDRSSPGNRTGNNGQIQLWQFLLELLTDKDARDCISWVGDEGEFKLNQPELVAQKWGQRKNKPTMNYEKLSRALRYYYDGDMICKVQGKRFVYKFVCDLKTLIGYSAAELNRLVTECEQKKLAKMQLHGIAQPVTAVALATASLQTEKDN
# How it was run: as §1
# ERG = target: T3, ERG (Homo sapiens, UniProt P11308 1-479)
# T3 sequence: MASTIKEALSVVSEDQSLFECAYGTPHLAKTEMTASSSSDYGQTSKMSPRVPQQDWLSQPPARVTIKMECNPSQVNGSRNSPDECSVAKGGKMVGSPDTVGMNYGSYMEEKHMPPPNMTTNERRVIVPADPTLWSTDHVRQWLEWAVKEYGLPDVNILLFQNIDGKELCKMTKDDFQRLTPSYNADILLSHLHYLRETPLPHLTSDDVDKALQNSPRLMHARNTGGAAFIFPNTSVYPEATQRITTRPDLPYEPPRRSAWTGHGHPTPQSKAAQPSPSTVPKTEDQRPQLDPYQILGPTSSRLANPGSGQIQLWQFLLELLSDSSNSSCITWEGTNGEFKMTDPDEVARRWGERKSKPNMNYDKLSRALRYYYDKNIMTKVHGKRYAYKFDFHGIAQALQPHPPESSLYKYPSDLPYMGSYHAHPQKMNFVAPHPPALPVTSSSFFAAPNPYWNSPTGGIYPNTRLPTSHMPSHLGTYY
# How it was run: as §1
# ELF1 = ELF1 (Homo sapiens, UniProt P32519 1-619)
# How it was run: as §1
# EHF = target: T4, EHF (Homo sapiens, UniProt Q9NZC4 1-300)
# T4 sequence: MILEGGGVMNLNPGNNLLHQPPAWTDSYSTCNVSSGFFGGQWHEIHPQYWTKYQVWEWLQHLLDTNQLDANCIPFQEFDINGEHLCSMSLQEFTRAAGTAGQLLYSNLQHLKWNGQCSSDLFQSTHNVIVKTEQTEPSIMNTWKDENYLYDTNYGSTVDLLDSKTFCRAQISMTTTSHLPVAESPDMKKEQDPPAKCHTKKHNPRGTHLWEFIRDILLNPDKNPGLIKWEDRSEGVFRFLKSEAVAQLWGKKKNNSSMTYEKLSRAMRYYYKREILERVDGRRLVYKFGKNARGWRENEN
# How it was run: as §1
# SPIB = SPIB (Homo sapiens, UniProt Q01892 1-262)
# How it was run: as §1
# ELK3 = target: T5, ELK3 (Homo sapiens, UniProt P41970 1-407)
# T5 sequence: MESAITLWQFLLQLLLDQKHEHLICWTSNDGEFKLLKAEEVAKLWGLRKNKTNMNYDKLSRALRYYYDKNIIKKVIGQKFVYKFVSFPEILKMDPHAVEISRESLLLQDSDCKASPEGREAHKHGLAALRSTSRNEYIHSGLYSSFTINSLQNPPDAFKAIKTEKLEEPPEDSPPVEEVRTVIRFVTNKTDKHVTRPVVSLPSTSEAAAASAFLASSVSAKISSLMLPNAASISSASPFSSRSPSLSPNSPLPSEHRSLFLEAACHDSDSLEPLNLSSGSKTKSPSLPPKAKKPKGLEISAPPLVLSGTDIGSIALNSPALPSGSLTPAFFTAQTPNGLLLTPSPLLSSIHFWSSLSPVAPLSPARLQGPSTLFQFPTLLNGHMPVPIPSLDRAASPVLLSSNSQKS
# How it was run: as §1
# SPIC = target: T6, SPIC (Homo sapiens, UniProt Q8N5J4 1-248)
# T6 sequence: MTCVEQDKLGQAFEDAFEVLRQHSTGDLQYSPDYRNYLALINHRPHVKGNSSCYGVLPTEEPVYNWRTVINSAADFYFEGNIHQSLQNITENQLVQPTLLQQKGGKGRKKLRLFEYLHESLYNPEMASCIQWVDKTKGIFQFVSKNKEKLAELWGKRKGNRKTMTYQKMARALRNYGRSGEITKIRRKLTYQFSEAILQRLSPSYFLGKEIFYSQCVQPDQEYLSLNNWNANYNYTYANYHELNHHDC
# How it was run: as §1
# ELK4 = target: T7, ELK4 (Homo sapiens, UniProt P28324-2 1-405)
# T7 sequence: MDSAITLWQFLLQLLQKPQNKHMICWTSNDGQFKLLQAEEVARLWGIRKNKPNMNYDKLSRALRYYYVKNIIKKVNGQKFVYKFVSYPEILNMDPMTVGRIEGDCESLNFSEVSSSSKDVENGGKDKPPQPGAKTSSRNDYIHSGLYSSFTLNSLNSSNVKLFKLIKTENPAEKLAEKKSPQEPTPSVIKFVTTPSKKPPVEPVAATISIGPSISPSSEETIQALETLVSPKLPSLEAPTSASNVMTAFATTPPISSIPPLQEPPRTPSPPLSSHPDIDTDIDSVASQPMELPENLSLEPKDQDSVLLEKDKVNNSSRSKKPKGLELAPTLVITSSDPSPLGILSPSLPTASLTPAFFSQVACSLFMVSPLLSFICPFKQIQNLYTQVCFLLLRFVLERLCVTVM
# How it was run: as §1
# ELF3 = target: T8, ELF3 (Homo sapiens, UniProt P78545 1-371)
# T8 sequence: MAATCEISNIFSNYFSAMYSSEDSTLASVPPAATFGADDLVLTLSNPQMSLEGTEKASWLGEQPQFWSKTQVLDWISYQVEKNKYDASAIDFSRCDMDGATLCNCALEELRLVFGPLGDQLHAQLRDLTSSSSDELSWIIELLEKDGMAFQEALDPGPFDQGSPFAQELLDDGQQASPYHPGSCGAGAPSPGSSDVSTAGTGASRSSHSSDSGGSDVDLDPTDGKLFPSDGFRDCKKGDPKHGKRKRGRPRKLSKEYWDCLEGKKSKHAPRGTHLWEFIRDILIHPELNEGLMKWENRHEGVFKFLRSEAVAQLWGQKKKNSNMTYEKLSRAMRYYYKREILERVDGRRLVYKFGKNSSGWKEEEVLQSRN
# How it was run: as §1
# ETV1 = ETV1 (Homo sapiens, UniProt P50549 1-477)
# How it was run: as §1
# ETV3L = target: T9, ETV3L (Homo sapiens, UniProt Q6ZN32 1-361)
# T9 sequence: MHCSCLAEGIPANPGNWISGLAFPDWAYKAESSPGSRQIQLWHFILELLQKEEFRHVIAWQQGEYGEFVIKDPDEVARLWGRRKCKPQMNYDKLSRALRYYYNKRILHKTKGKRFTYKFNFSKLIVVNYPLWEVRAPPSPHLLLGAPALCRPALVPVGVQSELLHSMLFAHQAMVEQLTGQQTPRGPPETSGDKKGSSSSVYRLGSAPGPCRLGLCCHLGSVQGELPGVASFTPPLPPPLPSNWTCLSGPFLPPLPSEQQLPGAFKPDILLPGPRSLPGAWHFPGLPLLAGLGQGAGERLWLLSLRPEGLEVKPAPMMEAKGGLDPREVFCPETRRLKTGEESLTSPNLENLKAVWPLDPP
# How it was run: as §1
# ETV7 = target: T10, ETV7 (Homo sapiens, UniProt Q9Y603 1-341)
# T10 sequence: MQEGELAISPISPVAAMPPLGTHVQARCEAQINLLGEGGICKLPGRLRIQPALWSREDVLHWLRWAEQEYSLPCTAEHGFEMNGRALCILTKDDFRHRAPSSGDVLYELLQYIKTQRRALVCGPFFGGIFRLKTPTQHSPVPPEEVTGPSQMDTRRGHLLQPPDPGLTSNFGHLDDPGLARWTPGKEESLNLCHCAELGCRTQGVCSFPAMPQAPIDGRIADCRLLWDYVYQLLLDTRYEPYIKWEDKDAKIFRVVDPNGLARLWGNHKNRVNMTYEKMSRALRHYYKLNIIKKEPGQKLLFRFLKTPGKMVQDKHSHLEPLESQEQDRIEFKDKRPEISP
# How it was run: as §1
# ETV3 = target: T11, ETV3 (Homo sapiens, UniProt P41162-2 1-143)
# T11 sequence: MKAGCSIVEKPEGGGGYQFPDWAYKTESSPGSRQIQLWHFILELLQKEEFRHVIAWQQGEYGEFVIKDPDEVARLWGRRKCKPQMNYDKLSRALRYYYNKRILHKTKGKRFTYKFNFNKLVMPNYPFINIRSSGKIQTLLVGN
# How it was run: as §1
# ETV6 = ETV6 (Homo sapiens, UniProt P41212 1-452)
# How it was run: as §1
# ELF1, sequence (P32519 whole entry): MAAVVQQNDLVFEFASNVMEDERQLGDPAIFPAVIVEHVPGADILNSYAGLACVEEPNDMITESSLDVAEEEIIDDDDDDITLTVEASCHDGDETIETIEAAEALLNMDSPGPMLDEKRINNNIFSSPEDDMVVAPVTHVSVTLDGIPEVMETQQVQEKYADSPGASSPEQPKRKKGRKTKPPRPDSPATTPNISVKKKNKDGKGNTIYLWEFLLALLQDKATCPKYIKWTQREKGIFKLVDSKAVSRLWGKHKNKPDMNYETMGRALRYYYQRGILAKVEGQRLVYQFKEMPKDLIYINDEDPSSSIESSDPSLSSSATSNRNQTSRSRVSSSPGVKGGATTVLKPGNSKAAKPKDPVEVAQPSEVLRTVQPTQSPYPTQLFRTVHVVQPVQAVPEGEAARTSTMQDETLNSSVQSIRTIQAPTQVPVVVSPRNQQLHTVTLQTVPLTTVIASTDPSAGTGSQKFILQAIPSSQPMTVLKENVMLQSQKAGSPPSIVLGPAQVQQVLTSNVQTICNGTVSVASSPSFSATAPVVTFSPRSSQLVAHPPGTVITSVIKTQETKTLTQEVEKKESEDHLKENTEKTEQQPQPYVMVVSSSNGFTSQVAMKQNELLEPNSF
# SPIB, sequence (Q01892 whole entry): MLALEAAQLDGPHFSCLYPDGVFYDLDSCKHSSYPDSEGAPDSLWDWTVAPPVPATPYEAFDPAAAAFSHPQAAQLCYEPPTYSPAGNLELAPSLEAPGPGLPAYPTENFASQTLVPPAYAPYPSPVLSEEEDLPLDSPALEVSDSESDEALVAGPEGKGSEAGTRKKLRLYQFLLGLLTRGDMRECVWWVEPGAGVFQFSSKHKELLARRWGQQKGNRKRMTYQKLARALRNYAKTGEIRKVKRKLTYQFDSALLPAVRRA
# ETV6, sequence (P41212 whole entry): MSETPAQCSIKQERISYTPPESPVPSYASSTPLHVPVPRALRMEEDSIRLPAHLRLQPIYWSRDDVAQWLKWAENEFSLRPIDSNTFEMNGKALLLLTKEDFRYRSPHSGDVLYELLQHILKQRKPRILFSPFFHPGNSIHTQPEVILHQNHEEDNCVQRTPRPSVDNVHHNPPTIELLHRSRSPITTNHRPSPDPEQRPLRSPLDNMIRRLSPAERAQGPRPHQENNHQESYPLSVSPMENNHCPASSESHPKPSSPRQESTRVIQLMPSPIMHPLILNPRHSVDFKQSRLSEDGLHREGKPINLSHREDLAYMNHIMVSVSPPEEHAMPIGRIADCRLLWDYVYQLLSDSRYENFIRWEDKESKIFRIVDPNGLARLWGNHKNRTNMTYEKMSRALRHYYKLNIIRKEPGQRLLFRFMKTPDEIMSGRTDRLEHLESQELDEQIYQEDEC
# ETV1, sequence (P50549 whole entry): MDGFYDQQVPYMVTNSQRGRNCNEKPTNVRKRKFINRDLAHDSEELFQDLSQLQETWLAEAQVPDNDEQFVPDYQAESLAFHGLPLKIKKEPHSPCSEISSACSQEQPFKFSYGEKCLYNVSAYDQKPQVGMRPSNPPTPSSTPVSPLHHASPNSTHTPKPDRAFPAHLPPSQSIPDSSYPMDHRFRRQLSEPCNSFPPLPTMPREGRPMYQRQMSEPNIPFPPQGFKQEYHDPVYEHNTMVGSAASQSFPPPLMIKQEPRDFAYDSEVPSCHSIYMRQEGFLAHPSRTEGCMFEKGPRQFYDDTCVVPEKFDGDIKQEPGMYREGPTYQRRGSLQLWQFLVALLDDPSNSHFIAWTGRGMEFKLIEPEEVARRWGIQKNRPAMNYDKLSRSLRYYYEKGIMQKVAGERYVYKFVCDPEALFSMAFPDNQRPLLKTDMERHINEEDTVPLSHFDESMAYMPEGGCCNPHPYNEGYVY
sequence,measurement,setting,value
TAAAGG,binding signal,ELK1,"1.03 fold enrichment (6-mer frequency, TF over GST control)"
same,binding signal,GABPA,"1.03 fold enrichment (6-mer frequency, TF over GST control)"
same,binding signal,ERG,"1.03 fold enrichment (6-mer frequency, TF over GST control)"
same,binding signal,ELF1,"1.08 fold enrichment (6-mer frequency, TF over GST control)"
same,binding signal,EHF,"1.12 fold enrichment (6-mer frequency, TF over GST control)"
same,binding signal,SPIB,"1.03 fold enrichment (6-mer frequency, TF over GST control)"
same,binding signal,ELK3,"1.1 fold enrichment (6-mer frequency, TF over GST control)"
same,binding signal,SPIC,"1.11 fold enrichment (6-mer frequency, TF over GST control)"
same,binding signal,ELK4,"1.07 fold enrichment (6-mer frequency, TF over GST control)"
same,binding signal,ELF3,"1.1 fold enrichment (6-mer frequency, TF over GST control)"
same,binding signal,ETV1,"1.03 fold enrichment (6-mer frequency, TF over GST control)"
same,binding signal,ETV3L,"1.04 fold enrichment (6-mer frequency, TF over GST control)"
same,binding signal,ETV7,"1.09 fold enrichment (6-mer frequency, TF over GST control)"
same,binding signal,ETV3,"1.09 fold enrichment (6-mer frequency, TF over GST control)"
same,binding signal,ETV6,"1.07 fold enrichment (6-mer frequency, TF over GST control)"
